# The campaign covered roughly 52,000 compounds. About 1,700 (3.3%) were called active. Rule as the data show it: active = survival mostly below about 52% (no sharp cut-off); inactive = mostly above about 56%. Only a selection was taken, and actives are over-represented in it overall.
# Test system: Wild type
# Assay: S. aureus survival, RN4220 and DeltatarO strains – OD600, teichoic acid synthesis inhibitors, primary screen (AID 463173)
# Conditions: S. aureus RN4220 wild type/DeltatarO growth, OD600, 18 h, stronger effect = lower value, screened at 18.75 µg/mL (by protocol)
row,SMILES,survival
1,COc1ccc(-c2nc(S(=O)(=O)c3ccc(C)cc3)c(N3CCCCC3)o2)cc1,63% (inactive)
2,Cc1nn(CC(=O)NCc2ccccc2Cl)c(=O)c2nn(-c3ccccc3)c(C)c12,130% (inactive)
3,Cc1ccc(-n2nnc(-c3nsc(NC(=O)c4ccccc4C)n3)c2C)cc1Cl,159% (inactive)
4,COc1ccc(NCc2nc3ccccc3n2CCOc2ccc(C)cc2)cc1,-18% (active)
5,Cc1cc(Nc2ccc(C(=O)O)c(O)c2)n2ncnc2n1,72% (inactive)
6,CC1=C(C(=O)Nc2ccc(C)cc2C)C(c2cccs2)n2nc(SCc3cccc(C)c3)nc2N1 (configuration not stated),126% (inactive)
7,O=C(c1ccco1)n1nc(-c2ccccc2)nc1NCc1ccc(Cl)cc1,85% (inactive)
8,CC(C)CCNC(=O)Nc1ccc2c(c1)N(C)C(=O)c1ccccc1S2,135% (inactive)
9,CCN(CC)CCCNC(=O)CCCn1ncn2c(cc3occc32)c1=O,85% (inactive)
10,O=C(O)c1ccc(NC(=O)c2ccc(Br)c(S(=O)(=O)N3CCCC3)c2)cc1,70% (inactive)
11,CCN(CC)c1ccc(CN(C(=O)c2cc(=O)c3ccccc3o2)C2CCS(=O)(=O)C2)cc1 (configuration not stated),76% (inactive)
12,Cc1ccn2c(Nc3ccccc3C)c(-c3ccc(N4CCOCC4)cc3)nc2c1,113% (inactive)
13,COc1ccc(C2CC(=O)N(Cc3cccc(F)c3)c3ccccc3S2)cc1 (configuration not stated),9% (active)
14,CCN(CC)c1nc(-c2ccccc2)nc2ccccc12,108% (inactive)
15,COCCNC(=O)C(=O)Nc1c2c(nn1-c1ccccc1)CS(=O)(=O)C2,76% (inactive)
16,CCc1cccc(-n2nnc(-c3nsc(NC(=O)c4ccc(C)cc4)n3)c2C)c1,53% (inactive)
17,COC(=O)c1ccc(OC)c(Cn2c(=O)n(-c3ccc(C)cc3)c(=O)c3c2cnn3C)c1,76% (inactive)
18,COc1ccc(N2CCN(C(=O)c3oc4ccccc4c3NC(=O)c3ccccc3OC)CC2)cc1,129% (inactive)
19,NC(=O)c1cc2n(n1)C(C(F)(F)F)CC(c1ccc(Cl)cc1)N2 (configuration not stated),116% (inactive)
20,CC(C)CSc1nnc(-c2ccccc2)c(-c2ccccc2)n1,-4% (active)
21,CCOC(=O)c1cnc2ccc(C)cc2c1Nc1ccc(N(CC)CC)cc1,-2% (active)
22,COc1ccccc1NC(=O)CCn1cnc2ccccc2c1=O,76% (inactive)
23,CCCCn1c(Cc2ccccc2)nnc1SCC(=O)NC,104% (inactive)

row,SMILES,survival
1,CCOC(=O)c1c(C)[nH]c(C)c1S(=O)(=O)N1CCC(C(=O)Nc2ccc(C)c(Cl)c2)CC1,63% (inactive)
2,CCN(CC)S(=O)(=O)c1ccc2c(c1)N(CC(=O)Nc1ccc(F)cc1F)C(=O)C1CCCN21 (configuration not stated),64% (inactive)
3,COc1ccc(C(=O)NNc2ncnc3c2cnn3-c2ccc(C)cc2C)cc1,-3% (active)
4,CN(C(=O)CSc1nc(C2CCCC2)nc2c1c(=O)n(C)c(=O)n2C)c1ccccc1,128% (inactive)
5,CN(CC(=O)Nc1cccc(C#N)c1)S(=O)(=O)c1cc2c(cc1Cl)NC(=O)CO2,129% (inactive)
6,CCCSc1nc(=O)c2c(n1C)NC(=O)CC2c1cccc(F)c1F (configuration not stated),82% (inactive)
7,CCOC(=O)CNc1ncnc2c1nnn2C,22% (inactive)
8,COc1cccc(CNC(=O)CN2C(=O)COc3ccc(S(=O)(=O)Nc4ccccc4)cc32)c1,73% (inactive)
9,CC(=O)c1ccc(NC(=O)Cn2ncc3c(C)n(Cc4ccc(F)cc4)c(C)c3c2=O)cc1,74% (inactive)
10,COc1ccc(NC(=O)c2cc3c(-c4ccccc4F)nn(C)c3s2)c(OC)c1,38% (inactive)
11,COC(=O)c1cc(S(=O)(=O)N2CCN(c3ccc(F)cc3)CC2)cn1C,-6% (active)
12,O=C(Nc1ccccc1)N(Cc1c[nH]c2ccccc12)C1CCCCCC1,48% (inactive)
13,Cc1cc2c(cc1S(=O)(=O)N(C)CC(=O)Nc1ccc(C#N)cc1)OCC(=O)N2,64% (inactive)
14,Cc1ccccc1NC(=O)CSc1nnc(C)c(=O)[nH]1,89% (inactive)
15,Cc1cc(C)c(NC(=O)c2sc3nc(C)cc(C)c3c2N)c(C)c1,73% (inactive)
16,CCc1ccc(-n2nc3ccc(NC(=O)COc4ccc(OC)cc4)cc3n2)cc1,95% (inactive)
17,COc1nc(-c2ccc(C)cc2)ccc1-c1noc(-c2ccccc2Br)n1,2% (active)
18,COc1cccc(-c2ccnc3c(-c4ccc(F)cc4)c(C)nn23)c1,99% (inactive)
19,Cc1ccc(-c2nn(CC(=O)NC3CCCCC3)c3c2cnc2ccc(F)cc23)cc1C,-3% (active)
20,COc1cc(OC)c(NC(=O)CC(c2cccs2)N2Cc3ccccc3C2=O)cc1Cl (configuration not stated),101% (inactive)
21,OCCCn1c(-c2ccc(F)cc2)csc1=Nc1ccc(F)cc1,9% (active)
22,COc1ccc(-c2cn3c(n2)sc2cc(C(=O)NCCCN4CCCCCC4)ccc23)cc1,66% (inactive)
23,CC(C)c1ccc(NC(c2nnc(-c3ccccc3)o2)c2ccc(F)cc2Cl)cc1 (configuration not stated),69% (inactive)

row,SMILES,survival
1,Cc1ccccc1CNC(=O)C(=O)NCC(c1ccco1)S(=O)(=O)c1ccccc1 (configuration not stated),76% (inactive)
2,Cc1cccc(N2CCN(C(=O)c3cnc4c(C)cccn4c3=O)CC2C)c1 (configuration not stated),0% (active)
3,Cc1nn(C(=O)COc2ccccc2Br)c(C)c1Sc1ccccc1,57% (inactive)
4,CCCC1=Nc2cc(C(=O)N3CCC(C)CC3)ccc2Sc2ccc(C)cc21,107% (inactive)
5,COc1ccc(CNC(=O)CCc2c(C)nn(-c3ccc(N4CCCCC4)nn3)c2C)c(OC)c1,64% (inactive)
6,COc1cc(C)c(Cl)cc1S(=O)(=O)NCCc1c(C)[nH]c2ccccc12,73% (inactive)
7,CNC(=O)c1c(NC(=O)c2ccc(S(=O)(=O)N3CCCC(C)C3)cc2)sc2c1CCC2 (configuration not stated),101% (inactive)
8,COc1ccc(OC)c(NC(=O)CSc2nc3ccccc3nc2N2CCCCC2)c1,-10% (active)
9,CC(=O)c1ccc(Nc2nc3ccccc3nc2-n2nc(C)cc2C)cc1,54% (inactive)
10,CC1(C)C(=O)NC(=O)N1CN1C(=O)NC(=O)C1(C)C,111% (inactive)
11,CCOc1cccc2cc(-c3cn4c(n3)sc3cc(C)ccc34)c(=O)oc12,-6% (active)
12,CCOc1ccc(N(CC)C(=O)CCc2nc(-c3ccccc3F)no2)cc1,39% (inactive)
13,CCOC(=O)C1CCN(C(=O)CSc2c3c(nc4ccc(Cl)cc24)CCCC3)CC1,56% (inactive)
14,CCc1cccc(NC(=O)c2cc3c(s2)-c2ccccc2OC3)c1,86% (inactive)
15,CCOc1ccccc1N(CC)C(=O)c1cc2ccc3cccnc3c2[nH]1,74% (inactive)
16,COc1ccc(C(=O)CC2(O)C(=O)N(CCc3ccccc3)c3ccc(Br)cc32)cc1OC (configuration not stated),65% (inactive)
17,Nc1ncnc2sc3c(c12)CCCC3,109% (inactive)
18,CCOC(=O)c1cccc(NC(=O)c2cc3c(-c4cccc(OC)c4)nn(C)c3s2)c1,65% (inactive)
19,CCOc1ccc(CNC(=O)C2CCN(S(=O)(=O)N3CCC(C)CC3)CC2)cc1OC,84% (inactive)
20,COc1ccccc1C(=O)Nc1c(C(=O)Nc2ccccc2F)oc2ccccc12,2% (active)
21,O=C(CSc1nc(-c2ccc(F)cc2)cc(C(F)(F)F)n1)NCCc1ccccc1,89% (inactive)
22,CCOc1ccccc1NC(=O)c1c(NC(=O)COc2ccc(Cl)cc2)sc2c1CCCCC2,75% (inactive)
23,Cc1nn2c(C)c(C(=O)NCCc3ccccc3)cnc2c1-c1ccccc1,55% (inactive)

row,SMILES,survival
1,CC1CCN(c2nc3nonc3nc2Nc2ccc(F)cc2)CC1,103% (inactive)
2,O=C(Nc1ccccc1F)c1oc2ccccc2c1NC(=O)c1c(F)cccc1F,53% (inactive)
3,Cc1ccc(NC(=O)CCC(=O)N2Cc3ccccc3Oc3ncccc32)cc1,22% (inactive)
4,CCCCN1CC(c2nc3ccccc3n2CCCCOc2cc(C)cc(C)c2)CC1=O (configuration not stated),14% (active)
5,CSc1ccc(CNC(=O)c2ccc3c(c2)N(C)C(=O)C2CCCCN32)cc1 (configuration not stated),83% (inactive)
6,CCc1ccc(C(=O)c2cn(CC(=O)Nc3ccc(OC)c(Cl)c3)c3nc(C)ccc3c2=O)cc1,119% (inactive)
7,Cc1ccc(C)c(OCc2nc3ccccc3n2C)c1,85% (inactive)
8,CN(Cc1ccccc1)C(=O)COc1ccc(S(=O)(=O)N2CCCC2)cc1,121% (inactive)
9,CC(C)(C)n1nnnc1C(c1ccc2ncccc2c1)N1CCc2ccccc21 (configuration not stated),111% (inactive)
10,Cc1ccc(Cl)c2c1N[C@@H](c1ccc(C(=O)O)cc1)[C@H]1CC=C[C@@H]21,10% (active)
11,COc1ccccc1C(=O)NCCn1cc(SCc2ccc(C)cc2)c2ccccc21,3% (active)
12,COc1ccc2c(C)cc(SCC(=O)Nc3nsc(-c4ccccc4C)n3)nc2c1,1% (active)
13,COc1ccc(C)cc1S(=O)(=O)Nc1cccc(-c2ccc(N3CCC(C)CC3)nn2)c1,-4% (active)
14,Cc1ccc(CSCC(=O)N2CCN(c3ccccc3F)CC2)cc1,45% (inactive)
15,CCOC(=O)Cn1c(=O)n(CC2CCCO2)c2nc(-c3ccc(C(C)C)cc3)nc(C(N)=O)c21 (configuration not stated),1% (active)
16,CCc1ccc(CNCc2c(C(=O)O)n(Cc3cccc(F)c3)c3cc(OC)ccc23)cc1,63% (inactive)
17,Clc1cccc(N2CCN(c3nc4ccccc4n4cnnc34)CC2)c1,70% (inactive)
18,COc1ccc(N2CCN(C(=O)c3ccc(CS(=O)(=O)c4ccc(Br)cc4)o3)CC2)cc1,132% (inactive)
19,CC1CCc2c(sc3nnn(Cc4ccccc4Cl)c(=O)c23)C1 (configuration not stated),16% (inactive)
20,CC(C)CC(=O)Nc1c(C(=O)N2CCN(c3ccccc3)CC2)oc2ccccc12,96% (inactive)
21,CC1=C(C(=O)Nc2cccc(Cl)c2C)C2(CCCCCC2)OC1=O,-2% (active)
22,Cc1cn2c(=O)cc(COC(=O)c3cccc(NC(=O)c4ccc(C(C)(C)C)cc4)c3)nc2s1,101% (inactive)
23,CCOc1ccc(NC(=O)CN2CCSc3ccc(S(=O)(=O)N4CCCC4)cc32)cc1,67% (inactive)

# Source: PubChem BioAssay AID463173 (ICCB-Longwood Screening Facility, Harvard Medical School, 2010)
